{"source": "PubChem BioAssay AID485317", "about": "(Broad Institute, 2010)", "note": "Out of some 290,000 compounds screened, about 11,000 (3.8%) were called active. The full list was thinned out, with actives kept by preference. Unmarked numbers belong to inactive results.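 Rule for the calls: active = mean replicate inhibition above about 79%, with every replicate also reaching it (limit read from the data); inconclusive = only one of the two criteria met; inactive = mean below limit and not every replicate reaching it.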", "data": [{"biological_target": "FAD-linked sulfhydryl oxidase ALR (Homo sapiens) (UniProt P55789)", "sequence (P55789 whole entry, looked up)": "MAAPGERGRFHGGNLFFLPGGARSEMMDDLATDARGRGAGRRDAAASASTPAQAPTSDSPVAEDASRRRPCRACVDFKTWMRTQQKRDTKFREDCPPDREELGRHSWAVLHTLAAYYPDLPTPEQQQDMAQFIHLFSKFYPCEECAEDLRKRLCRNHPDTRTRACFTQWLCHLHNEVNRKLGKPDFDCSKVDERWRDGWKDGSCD", "test": "ALR-catalysed DTT oxidation blockers – biochemical, H2O2 detection, HRP-luminol luminescence, single point, primary screen (AID 485317)", "settings": "purified ALR, stronger effect = higher value, concentration not given here", "values": [{"smiles": "Cc1ccc(CS(=O)Cc2ccc(C(=O)N3CCOCC3)o2)cc1", "note": "(stereo not given)", "inhibition": "-2.5%"}, {"smiles": "C/C(=N\\NC(=O)c1cccc(N2CCCC2=O)c1)c1ccc(N)cc1", "inhibition": "99.1% (active)"}, {"smiles": "Cc1cccc(NC(=O)c2nc(S(=O)(=O)Cc3ccccc3)ncc2Cl)c1", "inhibition": "4.68%"}, {"smiles": "CCC(=O)N1CCN=C1SCc1ccc(F)cc1", "inhibition": "98.7% (active)"}, {"smiles": "CCOC(=O)CSC1=N/C(=C/c2ccc(-n3cncn3)cc2)C(=O)N1C(C)=O", "inhibition": "97.6% (active)"}, {"smiles": "CCOc1ccc(CC(=O)NCCS(=O)(=O)N2CCN(c3ccccc3)CC2)cc1", "inhibition": "-1.48%"}, {"smiles": "CCOc1cc(-c2cc(-c3ccc(OC)cc3)nc(N)c2C#N)ccc1O", "inhibition": "41.9%"}, {"smiles": "Cc1ccc(C)c(-n2c(SCC(=O)O)nc3sc4c(c3c2=O)CCCC4)c1", "inhibition": "4.79%"}, {"smiles": "OCCCNc1nc(-c2ccccc2)c2cc(Cl)ccc2n1", "inhibition": "-2.06%"}, {"smiles": "Cc1nc2ccc(C(=O)N/N=C/c3ccc(O)cc3)cc2[nH]1", "inhibition": "99% (active)"}, {"smiles": "COc1cccc(CC(=O)OCC(=O)NCc2ccc3c(c2)OCO3)c1", "inhibition": "-0.907%"}, {"smiles": "COc1cc(C(=S)N2CCOCC2)ccc1O", "inhibition": "-6.46%"}, {"smiles": "CC(C)(C)OC(=O)CNC(=O)c1[nH]cnc1C(=O)N[C@@H](CCCCN)C(=O)OC(C)(C)C", "inhibition": "2.52%"}, {"smiles": "O=C(C[n+]1ccccc1)N/N=C/c1ccc(O)cc1", "inhibition": "98.9% (active)"}, {"smiles": "C=CC(COCc1ccccc1)N(CC(=O)OC)S(=O)(=O)c1cc(Br)ccc1OC", "note": "(stereo not given)", "inhibition": "-15.6%"}, {"smiles": "Cc1ccc(Nc2nnc(SC(C)C(=O)NC3CC3)s2)cc1", "note": "(stereo not given)", "inhibition": "7.72%"}, {"smiles": "Cc1ccc(-c2nnc(Nc3ccc(C(=O)N(C)C)cc3)c3ccccc23)cc1S(N)(=O)=O", "inhibition": "-2.47%"}, {"smiles": "CC(=O)C12CC(C)=C(C)CC1CC1C3CCC4=CC(=O)CCC4(C)C3CCC12C", "note": "(stereo not given)", "inhibition": "-1.17%"}, {"smiles": "Cc1ccc(S(=O)(=O)NCCC(=O)NC2CCN(Cc3ccccc3)CC2)cc1", "inhibition": "6.19%"}, {"smiles": "Cc1ccc2nc(/C(C#N)=C\\c3ccc(OC(=O)c4cccs4)cc3)[nH]c2c1", "inhibition": "-13.7%"}, {"smiles": "Nc1c(C(=O)OCC(=O)Nc2ccc(OC(F)F)cc2)[nH]c(=O)[nH]c1=O", "inhibition": "9.56%"}, {"smiles": "COc1cc(N2C(=O)CSC2=S)cc(OC)c1OC", "inhibition": "3.65%"}, {"smiles": "O=C1CSc2ccc(C(=O)NCc3ccccn3)cc2N1", "inhibition": "-5.07%"}, {"smiles": "Cc1ccc(NC(=O)Cc2nc(COC(=O)C(C)NS(=O)(=O)c3ccc(C)cc3)cs2)cc1", "note": "(stereo not given)", "inhibition": "14%"}, {"smiles": "CN=C(Nc1cccc(S(=O)(=O)N2CCOCC2)c1)c1ccccc1", "inhibition": "-1.77%"}, {"smiles": "CCCC(=O)OCC(=O)Nc1cc(Cl)ccc1[N+](=O)[O-]", "inhibition": "-5.98%"}, {"smiles": "O=C(COC(=O)c1cc(S(=O)(=O)N2CCOCC2)ccc1Cl)NCCc1ccccc1", "inhibition": "-0.788%"}, {"smiles": "N#Cc1c(-c2ccc(F)cc2)nc(-c2ccccc2)[nH]c1=O", "inhibition": "47.4%"}, {"smiles": "CC(Sc1nncn1C)C(=O)NCCC1=CCCCC1", "note": "(stereo not given)", "inhibition": "-2.34%"}, {"smiles": "O=C(N/C(=C\\c1ccc(O)cc1)C(=O)N1CCCCC1)c1ccccc1", "inhibition": "99% (active)"}, {"smiles": "COc1ccc(CNC(=O)COC(=O)c2ccc(C)c(S(=O)(=O)N3CCOCC3)c2)cc1OC", "inhibition": "-7.49%"}, {"smiles": "Cc1ccc(N2C(=O)C(Cc3ccccc3)NC2=S)cc1", "note": "(stereo not given)", "inhibition": "25.5%"}, {"smiles": "CSc1nnc(-c2ccncc2)n1CCCN1CCCC1=O", "inhibition": "98.1% (active)"}, {"smiles": "CCOc1ccc(C(C)NC(=O)CN2C(=O)NC3(CCCCC3)C2=O)cc1OCC", "note": "(stereo not given)", "inhibition": "-15.6%"}, {"smiles": "CN1/C(=C\\C(=O)c2cccnc2Cl)C(C)(C)c2ccccc21", "inhibition": "-13.8%"}, {"smiles": "Cc1ccc(NC(=O)c2cnc(SCC(=O)NCC3CCCO3)n(C)c2=O)cc1", "note": "(stereo not given)", "inhibition": "-10.7%"}, {"smiles": "CN1CCN(C(=O)c2ccc(-c3ccc(Br)cc3)o2)CC1", "inhibition": "6.66%"}, {"smiles": "O=C(NCCc1ccccc1)c1ccc2c(c1)N(Cc1ccccc1)CCS2", "inhibition": "10.1%"}, {"smiles": "Cc1c(OC(C)C(=O)N[C@@H](Cc2ccccc2)C(=O)O)ccc2c3c(c(=O)oc12)CCCC3", "note": "(stereo not given in full)", "inhibition": "86.8% (active)"}, {"smiles": "CC1(c2nnc(Cc3ccccc3)o2)CC(c2ccccc2F)=NO1", "note": "(stereo not given)", "inhibition": "1.62%"}, {"smiles": "O=C(Cc1ccccc1)Nc1ccc(C(=O)Nc2ccccc2C(=O)O)cc1", "inhibition": "87.1% (active)"}, {"smiles": "COc1cccc2sc(NNC(=O)c3nc4ccccc4s3)nc12", "inhibition": "93.7% (active)"}, {"smiles": "O=C1C=C(c2ccnc3cc(Cl)ccc23)C[C@@H](c2ccc3c(c2)OCO3)C1", "inhibition": "-0.313%"}, {"smiles": "COc1c(F)c(F)c(C(=O)O)c(Nc2ccccc2C)c1F", "inhibition": "18.5%"}, {"smiles": "Cc1ccc(-c2nn(-c3cccc(F)c3)cc2CNCCc2ccncc2)o1", "inhibition": "-14.7%"}, {"smiles": "Cc1ccc(Br)c(NS(=O)(=O)c2cccc(C(=O)N3CCNC(=O)C3)c2)c1", "inhibition": "-0.146%"}, {"smiles": "Cc1noc(C)c1NC(=O)Nc1ccc2c(c1)C(=O)N([C@H](C)CO)C[C@H](C)[C@@H](CN(C)S(=O)(=O)c1cn(C)cn1)O2", "inhibition": "-2.52%"}, {"smiles": "CCN(CC(=O)Nc1c(F)cccc1F)C(=O)c1ccc(S(=O)(=O)N2CCCCC2)cc1", "inhibition": "-1.01%"}, {"smiles": "CC(NCC(=O)Nc1ccccc1C(=O)NC1CC1)c1ccccc1Cl", "note": "(stereo not given)", "inhibition": "-6.65%"}, {"smiles": "O=C(Cc1ccc(Br)cc1)NCCc1ccccc1", "inhibition": "-8.61%"}, {"smiles": "CCNc1nc(NCC)nc(N/N=C/c2ccc(O)c(OC)c2)n1", "inhibition": "99.1% (active)"}, {"smiles": "Cc1cccc(C)c1Nc1nnc(SCC(=O)NCCCN2CCCC2=O)s1", "inhibition": "3.02%"}, {"smiles": "COc1ccc(NC(=O)CSc2nc3ccccc3c(=O)n2C)cc1", "inhibition": "-13.7%"}, {"smiles": "CC1(C)OC(=O)C(=CSc2ccc(C(C)(C)C)cc2)C(=O)O1", "inhibition": "97.7% (active)"}, {"smiles": "CCc1ccccc1OCC(=O)Nc1ccc(C)c(S(=O)(=O)N2CCCCCC2)c1", "inhibition": "-0.917%"}]}]}
